Tb PYK inh: T. brucei pyruvate kinase inhibition; Q57TT1; TbPYK enzyme, Kinase-Glo Plus ATP luminescence, 45 min; Potency, µM (top dose mostly 76.8 µM), inactives show at the highest dose activity, negative = inhibition, hits mostly inhibitors; actives 0.12% (n = 410,000); AID 624173; further: potency means the concentration at half of the fitted maximal effect; on the % scale 0 is the no-effect control and ±100 the full control effect; nearly all actives have a fitted effect of over 50% in size
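Enzyme and substrate buffer are dispensed first and compound is pin-transferred. ADP at 130 uM final then starts the reaction, which runs 45 min at room temperature. Detection reagent is added for 10 min before luminescence is imaged.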
Giardia FBPA inh: blocks Giardia fructose-bisphosphate aldolase activity; A8B2U2; purified Giardia FBPA; Potency, µM (highest dose often 59.6 µM), inactives show at the highest dose activity, negative = inhibition, most hits filed as inhibitors; actives 0.71% (n = 290,000); further: potency means the concentration at half of the fitted maximal effect; on the % scale 0 is the no-effect control and ±100 the full control effect; nearly all actives have a fitted effect of over 55% in size
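Giardia FBPA (40 nM reagent) was preincubated 10 min at RT with compound (up to 57.5 uM final), then substrate plus GAPDH/TPI/NAD/arsenate coupling system with diaphorase/resazurin was added; resorufin fluorescence (525/598 nm) was read after 20 min.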
Shiga toxin inh: inhibitors of Shiga toxin in Vero cells. Vero cells, Shiga toxin protein synthesis inhibition reporter. inhibition, % at 38.7 µM. actives 9.2% (n = 290,000). AID 2315; in the data active means inhibition mostly above about 28%, no sharp cut-off; inactive means mostly below about 43%; further: 0% is about no effect
Sm TGR inh: blocks Schistosoma mansoni thioredoxin glutathione reductase; Q962Y6; purified TGR, DTNB reduction, TNB absorbance 405 nm; Potency, µM (doses to about 114 µM), for inactives: at the highest dose activity change, negative = inhibition, usual class: inhibitors; actives 3% (n = 360,000); further: potency means the concentration at half of the fitted maximal effect; on the % scale 0 is the no-effect control and ±100 the full control effect; nearly all actives have a fitted effect of over 60% in size
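Kinetic colorimetric format: TGR-catalysed, NADPH-driven DTNB reduction monitored via TNB absorbance. Enzyme dispensed at 20 nM; compound exposure 15 min at room temperature before reaction start.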
Cycloheximide cs: affects cycloheximide protein synthesis inhibition readout, counter-screen; cell reporter, cycloheximide protein synthesis inhibition counterscreen; max response, %; actives 12% (n = 300,000); AID 2314; in the data active means max response mostly above about 13%, no sharp cut-off; inactive means mostly below about 14%; further: read at 38.3 µM for the half of the compounds with a filed dose; 0% is about no effect
LmPK inhibitor: blocks Leishmania mexicana pyruvate kinase activity; Potency, µM (doses to about 57.5 µM), for the others: top-dose activity change, negative = inhibition, usual class: inhibitors; purified LmPK, Kinase-Glo ATP luminescence, 1 h; actives 0.37% (n = 290,000); AID 1721; further: potency means the concentration at half of the fitted maximal effect; on the % scale 0 is the no-effect control and ±100 the full control effect
Target sequence (Q27686 whole entry, looked up): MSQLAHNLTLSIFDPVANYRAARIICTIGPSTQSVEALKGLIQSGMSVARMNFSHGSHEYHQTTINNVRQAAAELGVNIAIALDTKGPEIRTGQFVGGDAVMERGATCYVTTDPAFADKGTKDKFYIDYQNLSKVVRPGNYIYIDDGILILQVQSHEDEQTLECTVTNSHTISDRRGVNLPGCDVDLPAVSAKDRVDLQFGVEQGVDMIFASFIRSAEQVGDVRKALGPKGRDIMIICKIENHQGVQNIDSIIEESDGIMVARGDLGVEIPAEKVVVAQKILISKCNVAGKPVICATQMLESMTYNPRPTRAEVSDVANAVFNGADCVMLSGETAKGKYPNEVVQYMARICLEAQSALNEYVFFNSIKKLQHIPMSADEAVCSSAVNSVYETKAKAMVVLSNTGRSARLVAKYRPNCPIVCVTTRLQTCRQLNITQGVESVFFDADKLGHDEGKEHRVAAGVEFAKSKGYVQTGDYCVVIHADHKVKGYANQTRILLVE
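Kinase-Glo luminescence read after 1 h RT reaction of 0.1 nM LmPK with 0.5 mM PEP and 0.1 mM ADP. Activity scaled between uninhibited and enzyme-free controls.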
* = called active by the depositor; ! = a repeat was not active; [ ] = another dose, or the depositor's remark. Many of the other results were omitted from the sample, so hits are more common in it than they were. Unless noted, the call rests on the fitted dose curve; in most records, active means well fitted curve in the direction sought with a large enough effect; inconclusive means small, poorly fitted or top-dose-only effect, or another doubt; inactive means no such curve, though single readings can be large; an effect the other way counts as inactive or inconclusive.

How did Clc1ccc(Cn2nnc(-c3ccc(CN4CCOCC4)cc3)n2)cc1 do in these assays?
Tb PYK inh: -0.3%; Giardia FBPA inh: 2.1%; Shiga toxin inh: -23.7; Sm TGR inh: -33.6%; Cycloheximide cs: 0.4; LmPK inhibitor: 0.3%

What do the screens show for `Nc1ccccc1C(=O)NNc1c2ccccc2nc2ccccc12`?
Tb PYK inh: -6.8%; Giardia FBPA inh: -8.4%; Shiga toxin inh: 111.0*; Sm TGR inh: 6.7%; Cycloheximide cs: 18.6*; LmPK inhibitor: -15.6%

Results for Cc1ccc(C2=N/C(=C/N3CCOCC3)C(=O)O2)cc1 ?
Tb PYK inh: -1.0%; Giardia FBPA inh: -1.2%; Shiga toxin inh: 68.2*; Sm TGR inh: -7.3%; Cycloheximide cs: 49.6*; LmPK inhibitor: -7.6%

How did Cc1ccc(-n2nc(C(=O)N3CCN(c4cc(Cl)ccc4C)CC3)c3c4ccccc4n(C)c3c2=O)cc1 do in these assays?
Tb PYK inh: 0.0%; Sm TGR inh: 13.1%

What do the screens show for `Cc1ccc(C2=NS(=O)(=O)N(C)C(C(=O)Nc3ccc(F)cc3F)=C2)cc1`?
Tb PYK inh: -8.2%; Giardia FBPA inh: -13.3%; Shiga toxin inh: 15.6*; Sm TGR inh: 17.2%; Cycloheximide cs: 10.4; LmPK inhibitor: -0.7%

How did CC(C)CC(=O)Nc1ccc2ccccc2c1 do in these assays?
Tb PYK inh: -0.8%; Giardia FBPA inh: -0.7%; Shiga toxin inh: 92.3*!; Sm TGR inh: -5.8%; Cycloheximide cs: -1.9; LmPK inhibitor: 1.1%

What do the screens show for `Cc1ccccc1NS(=O)(=O)c1ccc2[nH]cc(C(=O)N3CCCC3)c(=O)c2c1`?
Tb PYK inh: 2.6%; Sm TGR inh: 2.3%

Results for COc1ccc(Cl)cc1NCc1nnc2n1CCCCC2 ?
Tb PYK inh: 1.3%; Sm TGR inh: 15.5%

How did O=C(Cc1ccccc1)NCCc1c[nH]c2ccccc12 do in these assays?
Tb PYK inh: 1.8%; Giardia FBPA inh: 4.9%; Shiga toxin inh: 7.1; Sm TGR inh: -2.8%; Cycloheximide cs: -1.7; LmPK inhibitor: 1.7%

What do the screens show for `O=C(O)/C=C/c1ccc(S(=O)(=O)NCc2ccco2)cc1`?
Tb PYK inh: -17.8%; Giardia FBPA inh: 5.4%; Shiga toxin inh: 11.8; Sm TGR inh: -31.2%; Cycloheximide cs: 4.8; LmPK inhibitor: 2.2%

What do the screens show for `COc1ccccc1NC(=O)CSc1cn(CC(=O)N2CCCC2)c2ccccc12`?
Tb PYK inh: -4.1%; Sm TGR inh: -5.9%

How did O=C(Nc1cc(Cl)ccc1Cl)c1ccco1 do in these assays?
Tb PYK inh: 2.6%; Giardia FBPA inh: 10.5%; Sm TGR inh: -13.4%; Cycloheximide cs: -0.4; LmPK inhibitor: 5.8%

Results for O=[N+]([O-])C1C(c2ccccc2)=NOC1c1ccccc1O (stereo not drawn) ?
Tb PYK inh: 2.2%; Giardia FBPA inh: 10.9%; Shiga toxin inh: 24.6*; Sm TGR inh: 4.0%; Cycloheximide cs: 23.8*; LmPK inhibitor: -3.6%

What do the screens show for `COc1ccc(-n2c(=O)c(CCc3ccccc3)nc3cnc(OC)nc32)cc1`?
Giardia FBPA inh: 1.5%

What do the screens show for `CC(=O)Nc1ccc(N/C=C/C(=O)c2ccccc2)cc1`?
Tb PYK inh: 2.1%; Giardia FBPA inh: 16.6%; Shiga toxin inh: 53.3*; Sm TGR inh: 2.4%; Cycloheximide cs: 37.4*; LmPK inhibitor: -8.5%

How did O=[N+]([O-])c1cccc(-c2ncc3ccccn23)c1 do in these assays?
Tb PYK inh: -1.9%; Giardia FBPA inh: -3.8%; Shiga toxin inh: 68.0*; Sm TGR inh: -2.3%; Cycloheximide cs: 31.0*; LmPK inhibitor: 0.8%

Results for COc1cc(NC(=O)c2cccs2)c(C(=O)OCC(=O)c2cc(C)n(-c3ccccc3)c2C)cc1OC ?
Tb PYK inh: 2.1%; Giardia FBPA inh: -3.4%; Shiga toxin inh: 66.5*; Sm TGR inh: -1.4%; Cycloheximide cs: 42.7*; LmPK inhibitor: -6.0%

How did CCCCOc1ccc(C2OC34CCCCC3C(C#N)(C#N)C2(C#N)C(=N)O4)cc1 (stereo not drawn) do in these assays?
Tb PYK inh: -11.1%; Giardia FBPA inh: inconclusive; Shiga toxin inh: -3.0; Sm TGR inh: inconclusive; Cycloheximide cs: -4.3; LmPK inhibitor: -0.5%

What do the screens show for `CC1Cc2nc(SCC(=O)Nc3ccc4c(c3)OCCO4)n(C)c(=O)c2S1` (stereo not drawn)?
Tb PYK inh: -11.1%; Giardia FBPA inh: -5.7%; Shiga toxin inh: 17.7; Sm TGR inh: 5.7%; Cycloheximide cs: 9.0*; LmPK inhibitor: -6.2%

How did Cc1cc(C(=O)N2CCc3ccccc3C2)n[nH]1 do in these assays?
Tb PYK inh: -7.5%; Giardia FBPA inh: 4.4%; Shiga toxin inh: 53.3*; Sm TGR inh: -1.7%; Cycloheximide cs: 23.8*; LmPK inhibitor: 1.5%

Results for COc1ccc(NC(=S)Nc2ccccn2)c(OC)c1 ?
Tb PYK inh: -1.9%; Giardia FBPA inh: 0.8%; Shiga toxin inh: 119.7*; Sm TGR inh: inconclusive; Cycloheximide cs: 35.1*; LmPK inhibitor: 0.3%

What do the screens show for `CCOC(=O)c1ccc2c(c1)N(Cc1ccc(F)cc1Cl)C(=O)c1ccccc1S2`?
Tb PYK inh: -8.5%; Sm TGR inh: 13.4%

What do the screens show for `C/C(=N\N=C(/N)c1nonc1N)c1ccc2c(c1)OCO2`?
Tb PYK inh: 0.4%; Giardia FBPA inh: -0.9%; Shiga toxin inh: 55.2*; Sm TGR inh: 1.6%; Cycloheximide cs: 80.6*; LmPK inhibitor: -26.2%

What do the screens show for `CCOC(=O)c1cnc2ccc(Cl)cc2c1NCCN(C)C`?
Tb PYK inh: 0.9%; Giardia FBPA inh: inconclusive; Shiga toxin inh: 35.0; Sm TGR inh: -25.2%; Cycloheximide cs: 25.7*; LmPK inhibitor: 2.7%

How did Cn1ncc2c(NNC(=O)c3ccc(Cl)cc3Cl)ncnc21 do in these assays?
Tb PYK inh: -13.0%; Giardia FBPA inh: 17.0%; Shiga toxin inh: -14.1; Sm TGR inh: -2.7%; Cycloheximide cs: 0.9; LmPK inhibitor: 5.4%

How did Cc1ccc(N=c2c([N+](=O)[O-])nn(-c3ccc(Cl)cc3)n2O)cc1C do in these assays?
Tb PYK inh: -3.8%; Giardia FBPA inh: -14.2%; Shiga toxin inh: 26.2; Sm TGR inh: -18.8%; Cycloheximide cs: 18.2; LmPK inhibitor: 0.1%
